# Data as given in the supplement of paper PMC6555819.
# Test system: VDR:RXRa (NR concentration 270 nM, RXRa partner concentration 90 nM)
# Experiment: PBM binding z-score (relative to random genomic background probes); higher = stronger binding; sequences stand for … in GC…GCGATTGACAGCGTAGAATGAAGG
# Procedure: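 Protein-binding microarray (Agilent 4x180K custom design, double-stranded 60-nt probes: 5' GC cap, 34-nt variable region, 24-nt constant primer region; full probe sequence given). Purified or IVT nuclear receptor:RXRα heterodimers (3:1 NR:RXRα, mostly 270:90 nM) or homodimers were incubated for 1 h in PBS with 2% milk and no ligand, then detected with Alexa488 antibodies. Fluorescence from o1-orientation probes (~5 replicates averaged) was converted to z-scores against 500 random hg19 background probes. Variable regions are seed direct-repeat (DR0–DR5) sites, all their single-nucleotide variants and half-site ablations.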
row,Sequence,PBM binding z-score
1,ATCTCTAGGTAAAGTTAGTTCAGTGAATGCAAAT,1.42
2,AGAACGAGGGCTCGCTGAGTTGATAGCAGAGTAG,-0.517
3,CCGACTGGGGCAGGAAGGTTACCATACCATCCGG,0.235
4,AGTCAAAGTTCACTAGGTAACGTAAGATTCAGCT,3.83
5,GCATATAGGTCATACAAGGTGAAAGTCCGATTGT,4.55
6,TCATATAGGTAATACAGGTGCAAGTCGGCATCTA,1.91
7,AGTCAAAGTTCATCTAGGTAACGTGAGATATGCT,5.17
8,ATATGCAGGTTAGCTGGGGTCATTCAGACTAGGC,6.21
9,GCGACTGGGGCAAAGCAGGTTACCCTAAGGTTGG,0.0152
10,CCAGACAGGTGAGAAGCTAACTCAGCCTCGATTA,-0.228
11,GCTCAGAGGACAAGGTCAGAGCTTTGTCCGTAGA,1.69
12,ATCTCTAGGTAAAAGCTCAGTGAATCCCGAGGAT,-0.227
13,ACTAGCAGGCTAAGGGTCACTCAAGATTAGTCCG,2.97
14,TCTCGGAGGACACGAAAGGTCAGGGCTCGACATC,3.43
15,GATACATGGTCAAGGCCAGAGTACGCGTATTGAT,-0.256
16,ATCTCTAGGTAAAAGTTCAGCGAATCCCGAGGAT,1.69
17,CGCGAAAGGTCGGTTGAGGTGAGTATACGGATAA,2.25
18,CCTAGCAGGCCAATCTGGATCACTCAAGGCTTGA,-0.611
19,CCTTACGTGTCACTGACAGGTTATAGCATTTGGA,0.871
20,CAAACCAGGTCACCGGAAGGTCAAAGTCCGCATG,6.39

row,Sequence,PBM binding z-score
1,ACTTGCAGGCCAAGTTTGGGTCACTCAAACAAAG,0.755
2,GCTATTGGTTGAAAGGGCAACCGAATGATTCTCG,0.563
3,CCTCGCAGGACAACAGGAGGTCAGAGCTGCCAGA,1.42
4,TCATATAGGTAATACAGGTGAAACTCGGCATCTA,1.37
5,TCTAGCAGGCCAGAGGGTCACTCTAGAGGTACGG,0.978
6,TCTCGGAGGACACGTAGGTCAGAGCTTTCCAGAG,1.13
7,CGTCCAGGGTCAAAGGTCAGTGAAGAGATGACGG,6.53
8,TATTGTAGATCAATAGAGGTTAAGAAAGTGCGCT,1.91
9,TCTAGCAGGCCAGAGCGTCACTCAAGAGGTACGG,-0.608
10,TAGCCTAGGTCATTGGGCCAGTATGGTACGCATC,2
11,CCTCGGAGAACAACAGGAGGTCAGAGCTGCCAGA,1.47
12,ATCTCTAGGTAAAAGTTCCGTGAATCCCGAGGAT,-0.0559
13,TCTTGTATATCAATAGAGGTTAAGAAAGTGCGCT,2.14
14,GCGACTGGGGCATGAGCAGGTTACCATAACTTAA,-0.262
15,TCATATAGGTCAAGGTGAAAGTCGAACGATATGA,2.94
16,CAAACTAGGACACCGGAAGGTCAAAGTCCGCATG,3.3
17,ATCTTTAGGTAAAGATAGTTCAGTGAATGCAAAT,0.897
18,ATCTCTAGGTAGAGATAGTTCAGTGAATGCAAAT,0.159
19,GCATATAGGTAGTACAAGGTGAAAGTCCGATTGT,0.154
20,AGAACGAGGGCAATGAGGTGATAGCACGGGTGGC,3.78
